# Source: PubChem
# Only a selection was taken, and hits are over-represented in it overall.
# Sm TGR inh: qHTS Assay for the Inhibitors of Schistosoma Mansoni Peroxiredoxins; purified TGR, DTNB reduction, TNB absorbance 405 nm; Potency, µM (highest dose often 114 µM), for the others: at the highest dose activity change, negative = inhibition, most hits filed as inhibitors; 360,000 tested, 3% active; AID 485364, 2010; also: potency is read from the fitted curve at half-maximal effect; % is scaled to controls: 0 for no effect and ±100 for the full control effect; nearly all actives have a fitted effect of over 60% in size
#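 First, TGR (20 nM dispensed) and NADPH were mixed with compound. Second, a 15 min room-temperature incubation followed. Third, further NADPH and then DTNB were added to start the reaction. Finally, TNB absorbance was monitored kinetically.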
# Cycloheximide cs: Cycloheximide Counterscreen for Small Molecule Inhibitors of Shiga Toxin; cell reporter, cycloheximide protein synthesis inhibition counterscreen; max response, %; AID 2314, 2010; 300,000 tested, 12% active; in the data active = max response mostly above about 13%, no sharp cut-off; inactive = mostly below about 14%; also: read at 38.3 µM for the half of the compounds with a filed dose; 0% is about no effect
# Tb PYK inh: qHTS of Trypanosoma Brucei Inhibitors. TbPYK enzyme, Kinase-Glo Plus ATP luminescence, 45 min. pyruvate kinase (Trypanosoma brucei), Q57TT1. 410,000 tested, 0.12% active. AID 624173, 2012. Potency, µM (highest dose often 76.8 µM), for inactives: at the highest dose activity, negative = inhibition, usual class: inhibitors; also: potency is read from the fitted curve at half-maximal effect; % is scaled to controls: 0 for no effect and ±100 for the full control effect; nearly all actives have a fitted effect of over 50% in size
#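 Readout: single end-point luminescence (Kinase-Glo Plus, 10 min). Reaction conditions were TbPYK/substrate plus 130 uM ADP, 45 min at RT, pH 7.2 TEA buffer. No-enzyme wells served as controls, and data were normalized before concentration-response fitting.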
# LmPK inh: qHTS Assay for Inhibitors of Leishmania Mexicana Pyruvate Kinase (LmPK); Q27686; purified LmPK, Kinase-Glo ATP luminescence, 1 h; Potency, µM (highest dose often 57.5 µM), for inactives: at the top dose activity change, negative = inhibition, actives largely listed as inhibitors; 290,000 tested, 0.37% active; AID 1721, 2009; also: potency is read from the fitted curve at half-maximal effect; % is scaled to controls: 0 for no effect and ±100 for the full control effect
#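 Purified LmPK (0.1 nM) with 0.5 mM PEP and 0.1 mM ADP in imidazole buffer pH 7.2 with MgCl2/KCl, 1 h at room temperature. ATP formed was read by luciferase luminescence and normalized to no-enzyme and uninhibited controls.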
# FBPA Giardia inh: qHTS Assay for Inhibitors of Fructose-1,6-bisphosphate Aldolase from Giardia Lamblia; purified Giardia FBPA; 290,000 tested, 0.71% active; A8B2U2; AID 2451, 2010; Potency, µM (doses to about 59.6 µM), for the others: top-dose activity, negative = inhibition, actives largely listed as inhibitors; also: potency is read from the fitted curve at half-maximal effect; % is scaled to controls: 0 for no effect and ±100 for the full control effect; nearly all actives have a fitted effect of over 55% in size
# Target sequence (A8B2U2 whole entry, looked up): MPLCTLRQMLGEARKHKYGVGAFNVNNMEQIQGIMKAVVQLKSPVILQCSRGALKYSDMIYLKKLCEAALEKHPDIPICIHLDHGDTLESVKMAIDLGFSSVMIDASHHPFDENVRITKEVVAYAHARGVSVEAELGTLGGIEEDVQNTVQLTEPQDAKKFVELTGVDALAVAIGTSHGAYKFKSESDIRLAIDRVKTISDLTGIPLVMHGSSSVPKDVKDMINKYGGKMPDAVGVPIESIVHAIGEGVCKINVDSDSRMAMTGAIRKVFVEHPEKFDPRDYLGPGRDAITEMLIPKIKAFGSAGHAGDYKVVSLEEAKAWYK
#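 40 nM FBPA preincubated 10 min at RT with compound (up to 57.5 uM final), then substrate plus GAPDH/TPI/NAD/arsenate coupling and diaphorase/resazurin added. Fluorescence read after 20 min at RT, 525/598 nm.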
# Shiga toxin inh: A qHTS for Small Molecule Inhibitors of Shiga Toxin | Vero cells, Shiga toxin protein synthesis inhibition reporter | inhibition, % at 38.7 µM | 290,000 tested, 9.2% active | AID 2315, 2010; in the data active = inhibition mostly above about 28%, no sharp cut-off; inactive = mostly below about 43%; also: 0% is about no effect
# * marks the source's active call; other numbers are inactive results; ? = inconclusive; . = no result shown; [ ] = dose if it differs, or a comment. Unless noted, calls follow the shape of the dose curve; as a rule, active = well fitted curve in the direction sought with a large enough effect; inconclusive = small, poorly fitted or top-dose-only effect, or another doubt; inactive = no such curve, though single readings can be large; an effect the other way counts as inactive or inconclusive.
SMILES,Sm TGR inh,Cycloheximide cs,Tb PYK inh,LmPK inh,FBPA Giardia inh,Shiga toxin inh
COC(=O)c1ccc2c(c1)N(CC(=O)Nc1cccc(Cl)c1C)C(=O)c1ccccc1S2,2%,.,-1%,.,.,.
O=C(Nc1ccccc1Br)c1ccc2nccnc2c1,1%,35,-4%,-20%,5%,46*
COC(=O)C1=C(C)N(Cc2ccco2)C(=O)/C1=C\c1ccc(N(C)C)cc1,-34%,-3,0%,-1%,-4%,-11
CCOC(=O)C(NC(=O)CC)(Nc1ccccc1OC)C(F)(F)F (configuration not stated),-1%,17*,-7%,-1%,-7%,-3
CC(Oc1ccccc1)C(=O)Nc1ccc(OCc2cc(=O)n3ccsc3n2)cc1 (configuration not stated),-15%,.,-1%,.,.,.
COc1ccc(NCc2cccn2-c2nnc(N3CCOCC3)s2)cc1OC,32µM*,.,-8%,.,.,.
O=C(c1ccc2c(c1)OCO2)N1CCN(c2ccccc2)CC1,-8%,8,3%,2%,22%,44
C/C(=N\NC(=O)Cc1cccn1C)c1cccc2ccccc12,-30%,-5,0%,5%,-3%,3
O=C(N/N=C/c1ccc[nH]1)c1cc2ccccc2cc1O,?,31*,3%,6%,?,78*
CCOc1ccc(-c2cc(C(=O)NCC3CCCO3)c3ccccc3n2)cc1 (configuration not stated),-12%,24*,1%,3%,0%,65*
C#Cc1ccc(NC(=O)C2(C)CCN2C(=O)c2cc(C)n(C)n2)cc1 (configuration not stated),.,.,3%,.,.,.
COc1ccc(-c2nc3cc(NC(=O)c4ccc(C)cc4)ccc3o2)cc1Cl,-20%,.,0%,.,.,.
COc1cc(/C(C)=N/N2CCN(c3ccccc3OC)CC2)ccc1O,-21%,22*,2%,-7%,9%,20
COc1ccc(/C=C/C(=O)NCC(=O)N2CCC(N(C)CCN3CCOCC3)CC2)cc1OC,-10%,-8,2%,-1%,?,49
CC(=O)Oc1ccc2occ(-c3ccccc3)c2c1,60%,25*,1%,0%,11%,125*
CC1=NN(c2ccccc2)C(c2ccco2)C1 (configuration not stated),.,.,5%,.,.,.
CC(C)CSc1nc2ccccc2[nH]1,-4%,45*,-2%,-11%,0%,94*
COc1ccc(NC(=O)c2ccc3c(c2)CCN3S(=O)(=O)c2ccc(C)cc2)cc1Cl,1%,.,5%,.,.,.
CCOc1ccc(-c2cc(C(=O)NCCc3ccccc3)c3c(-c4ccc(C)cc4)[nH]nc3n2)cc1,7%,.,-3%,.,.,.
O=S1(=O)C2CC3C=CC2(O3)C(O)C(Cc2ccccc2)N1Cc1cccc(C(F)(F)F)c1 (configuration not stated),.,-4,.,.,-7%,3
CCCc1cc(C(N)=O)c(NC(=O)C2CCCO2)s1 (configuration not stated),8%,8,-24%,5%,-11%,0
O=C(O)CC12CC3CC(C1)CC(n1ncc(NCC4CCCO4)c(Cl)c1=O)(C3)C2 (configuration not stated),40µM*,0,-5%,-2%,-4%,-11
COc1cc(CNc2ccc(O)cc2)cc(Br)c1OCc1ccccc1F,-32%,1,?,0%,16µM*,5
O=C1ON=C(c2ccccc2)/C1=C\c1ccco1,25µM*,-3,-19%,1%,?,-7
CC1CCN(C(=O)CN2c3ccc(Br)cc3-c3ccccc3S2(=O)=O)CC1,3%,.,1%,.,.,.
SMILES,Sm TGR inh,Cycloheximide cs,Tb PYK inh,LmPK inh,FBPA Giardia inh,Shiga toxin inh
CCC(=O)N(Cc1cc2ccc(C)cc2[nH]c1=O)c1ccccc1OC,89µM*,-2,1%,4%,16%,-1
Cc1ccc(C(=O)CCNc2ccc(F)c(Cl)c2)o1,?,-2,-2%,-3%,0%,3
O=C(CSc1nc2[nH]ncc2c(=O)[nH]1)Nc1ccccc1,-4%,-2,3%,-5%,9%,11
S=C(NCc1ccco1)Nc1cccc(Cl)c1Cl,7.9µM*,9,-1%,-1%,1%,48
CN(C)c1ccc(CNC(=O)C2COc3ccccc3C2)cc1 (configuration not stated),4%,.,3%,.,.,.
Cc1cc2[nH]c(=O)c3ccccc3n2n1,-3%,-3,-2%,-2%,5%,-12
CC(C)CN1C(=S)SC(C)(C)C1n1oc(=O)n(-c2ccc(Cl)cc2)c1=O (configuration not stated),7%,15,1%,-3%,5%,6
CC1CCCCN1C(=O)Cc1ccc(Cl)cc1 (configuration not stated),4%,14*,1%,4%,2%,19
O=C(Nc1ccc(F)c(F)c1)c1ccco1,31%,45*,6%,3%,-10%,89*
CC(C)COC(=O)N1CCCC(c2cc(C(=O)Nc3ccccc3Cl)no2)C1 (configuration not stated),.,.,4%,.,.,.
CN(C)S(=O)(=O)c1ccc2nc(NC(=O)c3cccs3)sc2c1,-22%,41*,6%,-15%,10%,70*
CC(C)C(N)c1csc(NC(=O)Nc2ccc(OC(F)(F)F)cc2)n1 (configuration not stated),.,.,-8%,.,.,.
Cc1nn(C)c(C)c1CN(C(=O)C1CCC(=O)N(C2CCCCCC2)C1)C(C)C (configuration not stated),-20%,31*,-1%,7%,.,43
COc1cccc(CNC(=O)C2CCCN(c3nn4cc(-c5ccc(C)cc5)nc4s3)C2)c1 (configuration not stated),6%,.,1%[15.4 µM],.,.,.
CN(c1cc(=O)n2ccccc2n1)C1CCCCC1,3%,24*,5%,-5%,-8%,24
CC(c1ccco1)N(C(=O)Nc1ccc(Cl)cc1)c1ccccn1 (configuration not stated),-29%,11*,-2%,3%,-2%,12
COc1ccc(NC(=O)Nc2ccc3c(c2)CCC3)cc1,-3%,27*,5%,-4%,.,36*
CCc1ccc(C2=NN(S(C)(=O)=O)C(c3cccs3)C2)cc1 (configuration not stated),-23%,65*,-7%,22µM*,5%,88*
CON(C)C(=O)Nc1ccc(Cl)cc1,3%,12*,-3%,-9%,1%,26
